# Screening results: PubChem BioAssay, National Center for Advancing Translational Sciences (NCATS)
# Giardia FBPA inh: Giardia lamblia aldolase inhibition; A8B2U2; purified Giardia FBPA; Potency, µM (highest dose often 59.6 µM), without a hit: at the highest dose activity, negative = inhibition, hits mostly inhibitors; 290,000 tested, 0.71% active; further: potency means the concentration at half of the fitted maximal effect; on the % scale 0 is the no-effect control and ±100 the full control effect; nearly all actives have a fitted effect of over 55% in size
#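 40 nM FBPA preincubated 10 min at RT with compound (up to 57.5 uM final), then substrate plus GAPDH/TPI/NAD/arsenate coupling and diaphorase/resazurin added. Fluorescence read after 20 min at RT, 525/598 nm.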
# Shiga inhibitor: Shiga toxin inhibition. Vero cells, Shiga toxin protein synthesis inhibition reporter. 290,000 tested, 9.2% active. AID 2315. inhibition, % at 38.7 µM; in the data active means inhibition mostly above about 28%, no sharp cut-off; inactive means mostly below about 43%; further: 0% is about no effect
# LmPK inhibitor: blocks Leishmania mexicana pyruvate kinase activity | 290,000 tested, 0.37% active | Potency, µM (titrated, usually from 57.5 µM), for the others: at the top dose activity change, negative = inhibition, most hits filed as inhibitors | purified LmPK, Kinase-Glo ATP luminescence, 1 h; further: potency means the concentration at half of the fitted maximal effect; on the % scale 0 is the no-effect control and ±100 the full control effect
# Target sequence (Q27686 whole entry, looked up): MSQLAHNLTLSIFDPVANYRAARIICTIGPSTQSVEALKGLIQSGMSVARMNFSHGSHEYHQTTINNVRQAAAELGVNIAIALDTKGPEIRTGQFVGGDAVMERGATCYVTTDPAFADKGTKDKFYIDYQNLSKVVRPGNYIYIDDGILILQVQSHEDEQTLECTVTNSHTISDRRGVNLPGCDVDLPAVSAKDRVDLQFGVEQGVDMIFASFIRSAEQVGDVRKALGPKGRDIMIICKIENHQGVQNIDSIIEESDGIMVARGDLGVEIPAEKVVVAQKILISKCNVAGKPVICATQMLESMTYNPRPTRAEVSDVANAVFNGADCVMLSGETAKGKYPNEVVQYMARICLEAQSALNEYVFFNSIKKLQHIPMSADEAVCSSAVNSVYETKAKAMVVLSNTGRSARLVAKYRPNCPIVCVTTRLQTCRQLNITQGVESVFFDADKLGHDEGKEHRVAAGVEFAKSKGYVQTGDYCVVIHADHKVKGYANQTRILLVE
#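 qHTS format; LmPK 0.1 nM; substrates PEP 0.5 mM and ADP 0.1 mM. One-hour room-temperature incubation, then coupled luciferase luminescence; 0.5 nM enzyme wells mark activation.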
# NS1 function inh: inhibitors of influenza NS1 protein function | Potency, µM (titrated, usually from 46.1 µM), inactives show top-dose activity, positive = more growth | 270,000 tested, 0.4% active | AID 2326; calls by dose curve; further: potency means the concentration at half of the fitted maximal effect; actives are rising curves; nearly all actives have a fitted effect of over 50% in size
#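 Recovery from NS1-induced slow growth read by OD600 in budding yeast switched to galactose assay medium (pH 6.0, -URA) at 1:100 dilution. Compound 23 nl per well; the matching strain lacking NS1 serves as control.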
# Cycloheximide cs: affects cycloheximide protein synthesis inhibition readout, counter-screen; max response, %; cell reporter, cycloheximide protein synthesis inhibition counterscreen; 300,000 tested, 12% active; in the data active means max response mostly above about 13%, no sharp cut-off; inactive means mostly below about 14%; further: read at 38.3 µM for the half of the compounds with a filed dose; 0% is about no effect
# The depositor's hits bear a star; ? = inconclusive; . = not tested or not shown; + = active, no number; [ ] = another dose, or the depositor's remark. Rows were chosen to be rich in hits. Some 14% of all compounds tested hit in one or more screens of this group. Unless noted, the call rests on the fitted dose curve; in most records, active means well fitted curve in the direction sought with a large enough effect; inconclusive means small, poorly fitted or top-dose-only effect, or another doubt; inactive means no such curve, though single readings can be large; an effect the other way counts as inactive or inconclusive.
SMILES,Giardia FBPA inh,Shiga inhibitor,LmPK inhibitor,NS1 function inh,Cycloheximide cs
Cc1ccc(NC(=O)CCC(=O)c2cccs2)c(Br)c1,9.6%,115.1*,-2.7%,-1.4%,35.9*
CC(C)CCC[C@@H](C)[C@@H]1CC[C@@H]2[C@H]3CC[C@H]4C[C@@H](N)CC[C@@]4(C)[C@@H]3CC[C@]21C,.,.,.,-33.0%,.
CCCCc1ccc(/C(C)=N/NC(=O)C2CCCC2)cc1,-4.3%,-3.5,0.4%,10.0%,7.9
NS(=O)(=O)c1cccc(NC(=O)COC(=O)CCc2ccccc2)c1,-3.2%,14.6,3.5%,6.0%,10.0
CN(C)c1ncc2nc(-c3ccc(Cl)cc3)c(=O)n(CCC#N)c2n1,6.2%,.,.,.,.
NS(=O)(=O)c1ccc(NC(=O)COc2ccc(Cl)cc2)cc1,8.3%,-7.2,0.4%,3.3%,-3.5
O=C(Nc1cccc(F)c1)c1ccccc1,-2.5%,79.3*,-7.0%,-116.1%,37.5*
CC(C)n1cnc2cc(NCc3ccco3)ccc21,-22.2%,72.1*,-2.3%,-6.7%,41.1*
CCCN=C(C)C1=C(O)c2ccccc2C1=O,7.0%,83.9*,1.5%,-6.7%,107.4*
O=C(Nc1ccc2c(c1)C(=O)OC2)c1ccc(C(F)(F)F)cc1,9.9%,12.3,9.2%,15.7%,-7.7
CCNC(=S)Nc1ccc(OCc2nc3ccccc3s2)cc1,-9.4%,.,2.6%,7.4%,33.2*
O=C(O)/C(=C\c1ccc(O)cc1)c1cccc2ccccc12,.,.,.,-9.0%,.
CCOC(=O)C1(Cc2ccc(OC)cc2)CCN(C(=O)CCn2ccc(C)n2)CC1,-0.7%,11.0,9.7%,-11.1%,-2.2
Cc1ccc(NC(=O)C2CC2C)c(Cl)c1 (configuration not stated),1.5%,62.1,2.5%,.,30.0*
COc1cccc(NC(=O)Nc2cccs2)c1,-22.4%,40.7,2.3%,17.4%,24.2*
CCOC(=O)C(NC(=O)c1ccccc1F)(Nc1cc(C)on1)C(F)(F)F (configuration not stated),-0.4%,-8.9,-3.0%,-7.0%,-0.7
Cc1ccc(O)c(C2=Nc3ccccc3C2(C)C)c1,-11.7%,89.0*,-12.8%,5.3%,48.9*
CCN1CCc2c(sc(NC(=S)NC(=O)c3ccco3)c2C(N)=O)C1,?,16.2,-9.1%,-5.5%,13.9*
O=C(CSCc1c(F)cccc1Cl)NCc1ccco1,5.1%,23.7,-0.2%,-3.6%,26.0*
Cc1cc(NC(=O)NC(=O)c2ccccc2F)no1,.,77.3*,-6.7%,-5.4%,31.6*
Cc1ccc2oc(-c3ccc(C)c(NC(=S)NC(=O)c4cccs4)c3)nc2c1,-13.2%,10.1*,3.1%,9.9%,44.7*
O=[N+]([O-])c1ccc(P(=O)(Cc2ccccc2)c2ccccc2O)cc1 (configuration not stated),2.6%,-8.8,-1.0%,0.8%,-7.2
CC(=O)Nc1ccc(-c2csc(NC(=O)c3ccc(C)o3)n2)cc1,-8.0%,10.8,0.4%,0.1%,-2.6
CCCN(CC(=O)Nc1ccc(Cl)cc1Cl)C(=O)c1ccc(=O)[nH]c1,.,-7.4,5.1%,2.6%,-2.6
CCCc1ccc2oc(C(=O)NCCN3CCCC(C(N)=O)C3)c(C)c2c1 (configuration not stated),.,-3.9,-10.1%,-2.5%,8.1
SMILES,Giardia FBPA inh,Shiga inhibitor,LmPK inhibitor,NS1 function inh,Cycloheximide cs
CCOC(=O)OCC1OC(C#Cc2ccc(C)cc2C)C=CC1OC(=O)OCC (configuration not stated),-2.2%[12.9 µM],.,.,.,.
CCc1ccc(NC(=O)c2ccc3c(c2)C(=O)N(CCOC)C3Nc2ccc(CC)cc2)cc1 (configuration not stated),6.8%,66.7*,0.1%,9.8%,23.1*
O=[N+]([O-])c1ccccc1N/N=C\c1ccccc1Cl,-1.8%,41.5*,?,2.9%,26.1*
O=c1cc(NCCc2ccccc2)c2ccccc2o1,0.7%,42.2*,-4.1%,-53.4%,24.1*
Cc1cc(N/N=C/c2ccco2)c2ccccc2n1,4.2%,60.7,1.1%,-10.2%,7.5
Cc1c(C)c2c(OCC(=O)NCc3ccccn3)cc3c(c2oc1=O)CCC(C)(C)O3,-12.8%,-5.1,0.6%,6.7%,-3.3
CCC1CN(C(=O)NCc2ccc(F)cc2)c2cc(C)ccc2O1 (configuration not stated),-1.5%,-3.5,-0.3%,-5.3%,1.6
CCc1ccc(C(=O)NC(=S)Nc2ccc3c(c2)OCCO3)cc1,-10.4%,71.8*,5.1%,16.6%,41.3*
O=[N+]([O-])c1ccc(N/N=C/c2ccc(O)c(O)c2O)c(S(=O)(=O)N2CCOCC2)c1,9.98µM*,-4.8,-17.5%,13.7%,-1.5
O=c1c2ccccc2nc(SCc2nc3ccccc3s2)n1CCCO,-9.2%,137.4*,-1.8%,9.3%,46.4*
COc1ccccc1NC(=S)NNC(=O)c1nn(C)c(C)c1Cl,?,30.1,1.0%,3.8%,34.0*
O=C(NC1=C(Nc2ccc(F)cc2)C(=O)c2ccccc2C1=O)c1ccc(Cl)cc1,?,+,-13.0%,-5.9%,16.2*
CCc1ccc(-c2cc(C(=O)N/N=C/c3ccccn3)[nH]n2)cc1,?,29.0,4.9%,.,22.0
Cc1cc2c(cc1S(=O)(=O)CCC(=O)N(C)Cc1ccccc1)OCC(=O)N2,10.3%,-3.1,-14.8%,8.6%,-1.7
Cc1ccsc1/C=N/N=C/c1sccc1C,17.5%,.,-23.8%,-25.8%,48.0*
COc1ccc2nc(SCC(=O)Nc3cc(C)on3)c(C#N)cc2c1,.,-3.5,-5.5%,7.1%,-2.9
CC(C(=O)NCCCn1ccnc1)(c1ccccc1)c1ccccc1,?,-9.1,1.8%,-1.8%,-4.4
Cc1nn(Cc2c(F)c(F)c(F)c(F)c2F)c(C)c1NC(=O)c1ccc(COc2ccccc2Cl)cc1,-1.3%,5.8,5.8%,13.9%,5.6
CN(C)c1ccc(/C=N\Nc2ccccn2)cc1,16.1%,47.1*,-0.7%,-12.3%,23.9*
O=C1C(C=NCCCN2CCCC2=O)=C(O)c2ccccc21,-1.9%,102.2*,-8.5%,-1.9%,40.4*
NS(=O)(=O)c1ccc(CNC(=O)CSc2nc3ccc(Cl)cc3[nH]2)cc1,11.2%,2.1,-7.7%,27.3%,-0.6
Clc1ccc(-c2nnc(-c3ccccc3)o2)cn1,-8.5%,7.2,-2.4%,-2.7%,11.3*
NC(=O)CSc1nc(N)c2c3c(sc2n1)CCCCC3,2.8%,38.8,2.9%,11.4%,20.7*
Cc1ccc2c(c1)C(c1ccncc1)=NNC(c1ccc(C(C)C)cc1)=N2,7.0%,32.0*,4.8%,7.1%,6.8
CCCNC(=O)N1N=C(c2ccc(N)cc2)c2cc3c(cc2C1C)OCO3 (configuration not stated),5.1%,-3.7,.,.,-2.1
O=C(O)c1cc(OCc2ccccc2)cc(OCc2ccccc2)c1,8.7%,-13.6,-2.5%,-3.6%,-4.2
O=C(CCOc1ccccc1F)N1CCN(c2ccccc2O)CC1,-5.2%,70.0*,4.1%,.,30.7*
